TDP1 block: qHTS Assay for Inhibitors of Tyrosyl-DNA Phosphodiesterase (TDP1) | Tyrosyl-DNA phosphodiesterase 1 (Homo sapiens), Q9NUW8 | recombinant TDP1, AlphaScreen DNA substrate cleavage | Potency, µM (highest dose often 130 µM), hits mostly inhibitors | 350,000 compounds, 0.28% hits | AID 485290, 2010; note: nearly all actives have a fitted effect of over 40% in size
Target sequence (Q9NUW8 whole entry, looked up): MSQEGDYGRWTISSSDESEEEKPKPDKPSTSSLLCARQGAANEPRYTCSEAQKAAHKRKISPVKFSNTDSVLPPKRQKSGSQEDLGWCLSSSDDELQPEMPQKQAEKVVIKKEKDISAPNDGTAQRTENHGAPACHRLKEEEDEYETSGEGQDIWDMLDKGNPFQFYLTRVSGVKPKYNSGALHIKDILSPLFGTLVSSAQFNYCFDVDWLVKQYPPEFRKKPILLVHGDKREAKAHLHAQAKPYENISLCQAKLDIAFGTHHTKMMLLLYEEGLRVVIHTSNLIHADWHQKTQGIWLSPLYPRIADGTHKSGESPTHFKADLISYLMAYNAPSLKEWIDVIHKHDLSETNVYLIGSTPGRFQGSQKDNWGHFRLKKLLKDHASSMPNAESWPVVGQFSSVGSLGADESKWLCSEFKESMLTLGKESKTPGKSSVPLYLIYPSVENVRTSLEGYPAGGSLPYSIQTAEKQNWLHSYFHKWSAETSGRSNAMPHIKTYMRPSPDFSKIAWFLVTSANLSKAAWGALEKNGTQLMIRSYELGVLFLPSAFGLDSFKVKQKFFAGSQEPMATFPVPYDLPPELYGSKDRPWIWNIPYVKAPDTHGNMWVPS
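Signal: AlphaScreen proximity between streptavidin donor and anti-FITC acceptor beads on intact substrate. Reaction: Tdp1 1 nM, substrate 15 nM final, 5 min RT after 15 min compound preincubation.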
IL1B secr inh: qHTS for Inhibitors of Inflammasome Signaling: IL-1-beta AlphaLISA Primary Screen; activity change, % at 57.5 µM; THP-1 LPS/ATP IL-1B secretion, AlphaLISA, 16 h; hits give low values; 360,000 compounds, 4.7% hits; in the data active = activity change below about -50%; inconclusive = mostly about -30% to -49%
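Secreted IL-1B measured by AlphaLISA bead assay after 16 h compound exposure of THP-1 cells; compounds (final up to 57.5 uM) added 1 h before LPS (250 ng/mL) and ATP (1.25 mM) stimulation; lower signal means less secretion.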
DT40 TDP1 no CPT: qHTS for Inhibitors of human tyrosyl-DNA phosphodiesterase 1 (TDP1): qHTS in cells in absence of CPT; DT40 Tdp1-/- hTDP1 cells, no CPT, ATP luminescence, 48 h; Potency, µM (highest dose often 46.2 µM), hits mostly inhibitors; 420,000 compounds, 15% hits; AID 686978, 2013; note: nearly all actives have a fitted effect of over 55% in size
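Growth kinetics read by CellTiter-Glo luminescence after ≥48 hr at 37 °C. Cells: DT40 Tdp1-/- stably carrying human TDP1, 400 per well, compound exposure in the absence of CPT (DMSO vehicle).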
TGFb inhibitor: qHTS for Inhibitors of TGF-b | 410,000 compounds, 1.2% hits | Potency, µM (series often up to 46.1 µM), most hits filed as inhibitors | HepG2 CAGA-GFP TGF-b/SMAD3 reporter, GFP fluorescence, 18 h; TGF-beta stimulated, 500 pg/mL final | AID 588855, 2011; note: nearly all actives have a fitted effect of over 65% in size
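HEPG2 CAGA-GFP, 1000 cells/well; 2 h settle, 37 C; cpd via pin tool; TGF-b 500 pg/mL final; 18 h, 37 C; GFP imaging ex488/em500-530; %Activity normalised to -TGF-b and +DMSO controls; CRC fit, curve class.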
HepG2 viability: qHTS for Inhibitors of TGF-b: Cytotox Counterscreen; HepG2 CAGA-GFP viability, ATP luminescence, 18 h; Potency, µM (highest dose often 46.1 µM), usual class: cytotoxic; 410,000 compounds, 0.76% hits; AID 588856, 2011
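HepG2 CAGA-GFP cells (1000/well, DMEM with 1% FBS) received compound, then TGF-beta at 500 pg/mL final, and were incubated 18 hours at 37 degrees C. Viability was read by CellTiter-Glo luminescence. Media-only wells were set as complete cell-killing and DMSO as no toxicity.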
DT40 TDP1 CPT: qHTS for Inhibitors of human tyrosyl-DNA phosphodiesterase 1 (TDP1): qHTS in cells in presence of CPT | chicken DT40 Tdp1-/-;hTDP1 cells + 20 nM CPT, ATP luminescence, 48 h | Potency, µM (top dose mostly 46.2 µM), hits mostly inhibitors | 420,000 compounds, 12% hits | AID 686979, 2013; note: nearly all actives have a fitted effect of over 55% in size
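Chicken DT40 Tdp1-/- cells complemented with human TDP1, 400 cells/well, exposed to compounds plus 20 nM camptothecin for at least 48 h at 37 C; viability read as ATP content by CellTiter-Glo luminescence.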
Each line names hits and unclear results; the compound was inactive in the other large screens. Hits are enriched below; roughly 19% of the tested compounds scored in any of these assays. Unless noted, calls come from the whole dose curve; as a rule, active = well fitted curve in the direction sought with a large enough effect; inconclusive = small, poorly fitted or top-dose-only effect, or another doubt; inactive = no such curve, though single readings can be large; an effect the other way counts as inactive or inconclusive.

O=c1c(-c2c(O)cc(O)c3c2O[C@H](c2ccc(O)cc2)CC3)c(-c2ccc(O)cc2)oc2cc(O)cc(O)c12	DT40 TDP1 no CPT 5.2µM, TGFb inhibitor inconclusive, DT40 TDP1 CPT inconclusive
CCc1cnc2c(c1SCC(=O)Nc1ccc(C)cc1C)c(=O)n(C)c(=O)n2C	none (no result: IL1B secr inh)
COc1ccc(Cl)cc1NC(=O)CN(C)C(=O)C12CC3CC(CC(Cl)(C3)C1)C2	DT40 TDP1 no CPT 23.1µM, DT40 TDP1 CPT inconclusive
O=C(OCc1nnc(-c2ccc(Cl)cc2)o1)c1ccncc1	none
C#CCCCO/N=C1/[C@H]2O[C@@H]2[C@@H](O)[C@H]2[C@H]1CCn1c(=O)n(-c3ccccc3)c(=O)n12	none (no result: IL1B secr inh, DT40 TDP1 no CPT, TGFb inhibitor, HepG2 viability, DT40 TDP1 CPT)
CCOc1cccc(CN2CCCC(C(=O)c3cc(Cl)ccc3OC)C2)c1O (centres undefined)	IL1B secr inh -55, DT40 TDP1 no CPT inconclusive, DT40 TDP1 CPT inconclusive
Cc1noc(C)c1CSCC(=O)Nc1nc(-c2ccc(F)c(F)c2)cs1	IL1B secr inh -81, DT40 TDP1 no CPT 8.2µM, TGFb inhibitor inconclusive, DT40 TDP1 CPT 23µM
O=C(c1cccs1)N1N=C(c2ccccc2)CC1c1ccccc1O (centres undefined)	IL1B secr inh -78.6, DT40 TDP1 no CPT inconclusive, TGFb inhibitor inconclusive (no result: TDP1 block)
O=C(NCCCc1nc2ccccc2n1Cc1ccccc1)C1CCCCC1	DT40 TDP1 no CPT 16.4µM, TGFb inhibitor inconclusive, DT40 TDP1 CPT 18.4µM (no result: IL1B secr inh)
Cc1ccc(O)c(N)c1	DT40 TDP1 no CPT 23µM, DT40 TDP1 CPT inconclusive
C=CCOC(=O)C1=C(C)NC(SCC(=O)N(CC)CC)=C(C#N)C1c1ccccc1 (centres undefined)	IL1B secr inh -51, DT40 TDP1 no CPT 21µM, DT40 TDP1 CPT 21µM
Cc1ccc(CN(C)C(=O)CN2C(=O)NC3(CCCc4ccccc43)C2=O)c(C)c1 (centres undefined)	DT40 TDP1 no CPT 20.6µM, DT40 TDP1 CPT inconclusive
Nc1c(C(=O)Nc2ccc(Cl)c(C(=O)O)c2)sc2nc3c(cc12)CCCC3	none
CC(=O)N1c2ccc(S(=O)(=O)N3CCC(C(=O)Nc4ccc(F)cc4)CC3)cc2CC1C (centres undefined)	DT40 TDP1 no CPT 13µM, DT40 TDP1 CPT 18µM
COC(=O)CC1Oc2ccc(Cl)cc2-n2cc(-c3ccc(C)cc3)nc21 (centres undefined)	DT40 TDP1 no CPT 6.51µM, DT40 TDP1 CPT 9.2µM (no result: IL1B secr inh)
CCOC(=O)C1=CN(Cc2cccc(F)c2)S(=O)(=O)N(C)C1c1ccc(F)c(Cl)c1 (centres undefined)	DT40 TDP1 no CPT 16µM, DT40 TDP1 CPT inconclusive
Cc1ccc(NC(=O)CCn2nc(C)cc2C)cc1	none
c1ccc(CN2CCC(CNc3ncnc4ccccc34)C2)cc1 (centres undefined)	DT40 TDP1 no CPT 10µM, DT40 TDP1 CPT 21µM (no result: TDP1 block)
O=C(CCn1c(=O)c2cccn2c2ccc(F)cc21)NCCc1ccc(Cl)cc1	DT40 TDP1 no CPT 15µM, DT40 TDP1 CPT inconclusive (no result: IL1B secr inh)
Cc1cccc(N2CCN(C(=O)c3nn(C)c4c3CS(=O)(=O)c3ccccc3-4)CC2C)c1 (centres undefined)	DT40 TDP1 no CPT 18µM, DT40 TDP1 CPT 23µM
COc1ccc(C)cc1S(=O)(=O)Nc1ccc(F)cc1	none
Cc1nnc(N2CCN(C(=O)Nc3cc(F)ccc3F)CC2)c2nn(-c3ccc(Cl)cc3)c(C)c12	DT40 TDP1 no CPT 21µM, TGFb inhibitor inconclusive, DT40 TDP1 CPT 21µM (no result: IL1B secr inh)
CCOC(=O)CC(C)(C)/C(C)=N/Nc1ccc([N+](=O)[O-])cc1[N+](=O)[O-]	DT40 TDP1 no CPT 15µM, DT40 TDP1 CPT inconclusive
COc1cc2c(cc1OC)C(C)N(CCc1ccc(Cl)cc1)CC2 (centres undefined)	IL1B secr inh -59, DT40 TDP1 no CPT inconclusive, TGFb inhibitor inconclusive, DT40 TDP1 CPT inconclusive (no result: TDP1 block)
O=C1CCC/C1=C\c1ccccc1	none

Compound activity deposited in PubChem by National Center for Advancing Translational Sciences (NCATS).
